Experimental findings from PubChem BioAssay (EPA / NIEHS) are described below.

Test [1] in a line: ATG_GLI_CIS: Attagene CIS-FACTORIAL HepG2 Assay for human Zinc Finger Protein GLI1 (AID 2282945). As to conditions: HepG2, Attagene cis-factorial reporter mRNA, GLI element; actives raise or lower the signal. The procedure, abridged:
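Bidirectional curve fits relative to DMSO, using reporter mRNA levels from RT-PCR plus capillary electrophoresis. Cells were HepG2 transiently carrying cis-regulated reporter constructs, harvested 24 h after dosing.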

Test [2] is described as follows: ATG_ISRE_CIS: Attagene CIS-FACTORIAL HepG2 Assay for human Interferon Regulatory Factor 1 (IRF1) binding to an Interferon-Stimulated Response Element (ISRE) (AID 2282948). As to conditions: HepG2 ISRE cis-reporter (Attagene), mRNA transcription readout; actives raise or lower the signal. The gist of the method:
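Transiently transfected HepG2 cells carrying cis-element reporter units, dosed 24 hours. Reporter mRNA quantified by RT-PCR, fluorescent primer extension, HpaI digestion and capillary electrophoresis. Bidirectional fitting relative to DMSO.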

Test [3] can be described thus: ATG_M_06_CIS: Attagene CIS-FACTORIAL HepG2 Assay for M06 Transcription Factor (Internal Marker) (AID 2282950). As to conditions: HepG2 Attagene CIS-FACTORIAL M06 internal marker reporter; actives raise or lower the signal. The gist of the method: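 Internal background marker within multiplexed cis-reporter HepG2 system. Cells transiently transfected, dosed 24 h; reporter mRNA measured by RT-PCR, HpaI digestion and capillary electrophoresis. Bidirectional fit relative to DMSO.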

Test [4] has as its target Hypoxia-inducible factor 1-alpha (Homo sapiens) (UniProt Q16665). The test can be described thus: ATG_HIF1a_CIS: Attagene CIS-FACTORIAL HepG2 Assay for human Hypoxia Inducible Factor 1 (HIF1A) (AID 2282951). As to conditions: HepG2 Attagene cis-factorial HIF1a reporter transcription; actives raise or lower the signal. The procedure, abridged: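 HepG2, transient cis-reporter library, 24 h dosing. RNA → RT (oligo dT) → PCR → 6-FAM primer extension → HpaI → CE. Bidirectional curve fit vs DMSO.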

In test [5] the target is Hepatocyte nuclear factor 6 (Homo sapiens) (UniProt Q9UBC0). In words: ATG_HNF6_CIS: Attagene CIS-FACTORIAL HepG2 Assay for human Hepatocyte Nuclear Factor 6 (HNF6) (AID 2282952). As to conditions: HepG2 Attagene cis-factorial HNF6 reporter transcription; actives raise or lower the signal. The procedure, abridged: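 HepG2 cells transiently transfected with cis-element-driven multiplexed reporter units measuring endogenous transcription factor activity. After 24 h exposure, reporter mRNA quantified by RT-PCR, FAM-labelled fragments and capillary electrophoresis; bidirectional fitting versus DMSO.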
Chain of Hepatocyte nuclear factor 6 (Homo sapiens) (Q9UBC0 whole entry, looked up, the tested form may be a part): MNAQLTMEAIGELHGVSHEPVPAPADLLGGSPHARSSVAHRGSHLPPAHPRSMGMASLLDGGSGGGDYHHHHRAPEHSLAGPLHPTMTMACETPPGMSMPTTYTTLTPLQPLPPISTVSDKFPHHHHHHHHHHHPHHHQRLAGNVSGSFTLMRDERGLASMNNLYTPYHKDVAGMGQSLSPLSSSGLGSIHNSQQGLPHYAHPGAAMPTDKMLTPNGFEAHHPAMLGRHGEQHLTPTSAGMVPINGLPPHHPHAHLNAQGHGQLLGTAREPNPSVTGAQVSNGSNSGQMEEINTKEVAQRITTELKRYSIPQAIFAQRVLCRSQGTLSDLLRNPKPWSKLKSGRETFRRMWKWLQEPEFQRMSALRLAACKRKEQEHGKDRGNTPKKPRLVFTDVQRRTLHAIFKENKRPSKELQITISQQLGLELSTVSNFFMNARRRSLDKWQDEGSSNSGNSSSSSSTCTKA

In test [6] the target is Heat shock factor protein 1 (Homo sapiens) (UniProt Q00613). In words: ATG_HSE_CIS: Attagene CIS-FACTORIAL HepG2 Assay for human Heat Shock Transcription Factor 1 (HSE) (AID 2282953). As to conditions: HepG2 HSE cis-reporter, Attagene RNA transcription; actives raise or lower the signal. The gist of the method:
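HepG2 cells transfected with cis-promoter reporter units sensing endogenous transcription factor activity; reporter mRNA quantified 24 h post-dose by RT-PCR and capillary electrophoresis of 6-FAM-labelled products. Bidirectional fitting against DMSO.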

Test [7] is described as follows: ATG_MRE_CIS: Attagene CIS-FACTORIAL HepG2 Assay for human Metal Responsive Element (MRE) (AID 2282954). As to conditions: HepG2 MRE cis-reporter transcription, Attagene multiplex; actives raise or lower the signal. The gist of the method: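 After a 24 h chemical exposure, transiently transfected HepG2 cells yield RNA whose reporter sequences are amplified, FAM-labelled and sized by capillary electrophoresis. Curves are fitted bidirectionally relative to DMSO.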

Test [8] concerns the target Paired box protein Pax-6 (Homo sapiens) (UniProt P26367). In words: ATG_Pax6_CIS: Attagene CIS-FACTORIAL HepG2 Assay for human Paired Box 6 (PAX6) (AID 2282956). As to conditions: HepG2 CIS-FACTORIAL PAX6 reporter transcription, RNA readout; actives raise or lower the signal. The procedure, abridged:
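HepG2 cells transiently transfected with cis-promoter-driven multiplexed reporter units sensing endogenous transcription factor activity; 24 h chemical exposure. Reporter mRNA quantified by RT-PCR, 6-FAM labelling, HpaI digestion and capillary electrophoresis; bidirectional fit versus DMSO baseline.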

A short description of test [9]: ATG_PXRE_CIS: Attagene CIS-FACTORIAL HepG2 Assay for human Pregnane X Receptor Element (PXRE) (AID 2282957). As to conditions: HepG2 Attagene CIS-FACTORIAL PXRE reporter, mRNA; actives raise or lower the signal. The procedure, abridged:
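HepG2 cells transiently transfected with cis-element-driven multiplexed reporter units; after 24 h chemical exposure, reporter mRNA measured by RT-PCR, 6-FAM labelling, HpaI digestion and capillary electrophoresis. Bidirectional fitting relative to DMSO.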

The target of test [10] is Transcription factor Sp1 (Homo sapiens) (UniProt P08047). In words: ATG_Sp1_CIS: Attagene CIS-FACTORIAL HepG2 Assay for human Specificity Protein 1 (Sp1) (AID 2282961). As to conditions: HepG2 Sp1 cis-reporter transcription, actives raise or lower the signal. The procedure, abridged: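 Measures mRNA induction of an Sp1-linked reporter in HepG2 cells 24 h post-dosing. Multiplexed reporters read by RT-PCR and capillary electrophoresis; DMSO serves as negative control and baseline.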
Chain of Transcription factor Sp1 (Homo sapiens) (P08047 whole entry, looked up): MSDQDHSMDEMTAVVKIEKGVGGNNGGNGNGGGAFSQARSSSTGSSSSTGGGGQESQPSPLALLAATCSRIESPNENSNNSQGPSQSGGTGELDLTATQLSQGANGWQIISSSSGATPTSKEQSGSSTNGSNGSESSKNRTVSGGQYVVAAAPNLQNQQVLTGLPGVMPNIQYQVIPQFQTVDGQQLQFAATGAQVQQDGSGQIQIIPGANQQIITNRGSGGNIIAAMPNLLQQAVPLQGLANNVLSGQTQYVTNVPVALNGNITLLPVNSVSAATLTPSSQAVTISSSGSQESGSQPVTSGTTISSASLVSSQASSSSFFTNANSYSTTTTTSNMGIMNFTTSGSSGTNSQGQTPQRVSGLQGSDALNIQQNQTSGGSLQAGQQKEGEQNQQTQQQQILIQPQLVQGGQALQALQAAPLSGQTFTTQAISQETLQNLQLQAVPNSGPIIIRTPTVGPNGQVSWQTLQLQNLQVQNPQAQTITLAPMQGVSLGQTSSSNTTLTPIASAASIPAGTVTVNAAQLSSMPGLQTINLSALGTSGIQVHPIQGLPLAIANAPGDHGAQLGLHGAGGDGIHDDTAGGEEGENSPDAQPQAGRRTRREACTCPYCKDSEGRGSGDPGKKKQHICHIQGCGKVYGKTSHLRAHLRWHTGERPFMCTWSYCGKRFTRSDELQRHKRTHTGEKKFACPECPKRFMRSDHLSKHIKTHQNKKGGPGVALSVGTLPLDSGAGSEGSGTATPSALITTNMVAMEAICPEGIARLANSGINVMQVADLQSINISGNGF

Test [11] in a line: ATG_SREBP_CIS: Attagene CIS-FACTORIAL HepG2 Assay for human Sterol Regulatory Element Binding (SREBP) (AID 2282962). As to conditions: HepG2 Attagene cis-factorial SREBP reporter, mRNA; actives raise or lower the signal. The procedure, abridged:
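HepG2 cells transiently transfected with multiplexed cis-promoter reporter units sensing endogenous transcription factors; reporter mRNA measured 24 h after dosing by RT-PCR, 6-FAM labeling, HpaI digestion and capillary electrophoresis. Bidirectional fit versus DMSO.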

Test [12] has as its target Signal transducer and activator of transcription 3 (Homo sapiens) (UniProt P40763). The test can be described thus: ATG_STAT3_CIS: Attagene CIS-FACTORIAL HepG2 Assay for human Signal Transducer and Activator of Transcription 3 (STAT3) (AID 2282963). As to conditions: HepG2, Attagene cis-factorial STAT3 reporter transcription; actives raise or lower the signal. The procedure, abridged:
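After a 24 h compound incubation, total RNA from MRTU-transfected HepG2 cells was converted to cDNA and reporter sequences PCR-amplified, labelled and profiled by capillary electrophoresis. Gain and loss of signal were referenced to DMSO.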

Test [13] in a line: ATG_TA_CIS: Attagene CIS-FACTORIAL HepG2 Assay for human TA Basal Promoter (AID 2282964). As to conditions: HepG2 Attagene CIS-factorial TA basal promoter reporter; actives raise or lower the signal. The procedure, abridged: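 HepG2 cells transiently transfected with multiple reporter units under cis promoter elements, reporting endogenous transcription factor activity; this endpoint tracks the TA basal promoter as background control. Reporter mRNA after 24 h dosing measured by RT-PCR/capillary electrophoresis; bidirectional fits versus DMSO.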

Test [14] deals with Bile acid receptor (Homo sapiens) (UniProt Q96RI1). The test can be described thus: ATG_IR1_CIS: Attagene CIS-FACTORIAL HepG2 Assay for human Nuclear Receptor Subfamily 1 Group H Member 4 (NR1H4), IR1 submotif (AID 2282946). As to conditions: IR1 reporter transcription, actives raise or lower the signal. The gist of the method:
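Cells (human HepG2) carry transiently transfected cis-promoter reporter transcription units. Compounds are incubated 24 h, total RNA is reverse-transcribed and amplified, and labelled fragments are resolved by capillary electrophoresis. Curves use DMSO as baseline.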

A short description of test [15]: ATG_GRE_CIS: Attagene CIS-FACTORIAL HepG2 Assay for human Glucocorticoid Response Elements (GRE) (AID 2282947). As to conditions: HepG2 GRE cis-reporter, Attagene multiplex mRNA; actives raise or lower the signal. The gist of the method:
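Assay uses human hepatoma HepG2 cells transfected with cis-promoter reporter units, exposed 24 h. mRNA from reporters detected by RT-PCR plus capillary electrophoresis; DMSO serves as negative control and baseline.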

The nature of test [16]: ATG_M_32_CIS: Attagene CIS-FACTORIAL HepG2 Assay for M32 Transcription Factor (Internal Marker) (AID 2282949).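 Further: background control marker of the multiplexed CIS panel rather than a real target.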 As to conditions: HepG2 Attagene cis-factorial M32 reporter, mRNA; actives raise or lower the signal. The procedure, abridged: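 Internal background marker read-out: RT-PCR/capillary electrophoresis fluorescence of reporter transcripts from transiently transfected HepG2 cells after 24 h chemical exposure. Activity fitted bidirectionally relative to DMSO negative control.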

Test [17] is described as follows: ATG_PBREM_CIS: Attagene CIS-FACTORIAL HepG2 Assay for human Phenobarbital-responsive Enhancer Module (PBREM) (AID 2282955). As to conditions: HepG2 PBREM cis-reporter, Attagene multiplexed transcription; actives raise or lower the signal. The procedure, abridged: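 HepG2, transient MRTU transfection, 24 h dosing; RNA → oligo(dT) RT → PCR → 6-FAM extension → HpaI → CE. Bidirectional fit vs DMSO.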

Test [18] can be described thus: ATG_Sox_CIS: Attagene CIS-FACTORIAL HepG2 Assay for human SRY-box transcription factor (SOX) (AID 2282960). As to conditions: HepG2 Attagene cis-factorial SOX reporter, mRNA; actives raise or lower the signal. The procedure, abridged:
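Cells were transfected with reporter constructs under cis-regulatory promoters, then exposed to chemicals for 24 h. Reporter transcripts were quantified by fluorescence after RT-PCR and capillary electrophoresis; activity was fitted in both directions against DMSO.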

A short description of test [19]: ATG_PPRE_CIS: Attagene CIS-FACTORIAL HepG2 Assay for human Peroxisome Proliferator-activated Response Element (PPRE) (AID 2282958). As to conditions: HepG2 PPRE cis-element reporter, Attagene transcription factor profiling; actives raise or lower the signal. The procedure, abridged: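 Transcript-level reporter induction in transfected HepG2 cells after 24 h chemical exposure, quantified by fluorescence from RT-PCR products separated by capillary electrophoresis.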

The nature of test [20]: ATG_RORE_CIS: Attagene CIS-FACTORIAL HepG2 Assay for human RAR-related Orphan Receptor Element (RORE) (AID 2282959). As to conditions: HepG2 Attagene cis-factorial RORE reporter, mRNA; actives raise or lower the signal. The procedure, abridged:
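Multiplexed reporter assay measuring mRNA induction from a cis promoter element in transiently transfected HepG2 cells after 24 h treatment. Detection via RT-PCR and capillary electrophoresis fluorescence; DMSO serves as baseline.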

Active and inactive are the calls of the source. How the source made its calls: active means hit-call score of the fitted dose curve at least 0.9, where 1 is the maximum; inactive means score below 0.9.

Chain of Heat shock factor protein 1 (Homo sapiens) (Q00613 whole entry, looked up): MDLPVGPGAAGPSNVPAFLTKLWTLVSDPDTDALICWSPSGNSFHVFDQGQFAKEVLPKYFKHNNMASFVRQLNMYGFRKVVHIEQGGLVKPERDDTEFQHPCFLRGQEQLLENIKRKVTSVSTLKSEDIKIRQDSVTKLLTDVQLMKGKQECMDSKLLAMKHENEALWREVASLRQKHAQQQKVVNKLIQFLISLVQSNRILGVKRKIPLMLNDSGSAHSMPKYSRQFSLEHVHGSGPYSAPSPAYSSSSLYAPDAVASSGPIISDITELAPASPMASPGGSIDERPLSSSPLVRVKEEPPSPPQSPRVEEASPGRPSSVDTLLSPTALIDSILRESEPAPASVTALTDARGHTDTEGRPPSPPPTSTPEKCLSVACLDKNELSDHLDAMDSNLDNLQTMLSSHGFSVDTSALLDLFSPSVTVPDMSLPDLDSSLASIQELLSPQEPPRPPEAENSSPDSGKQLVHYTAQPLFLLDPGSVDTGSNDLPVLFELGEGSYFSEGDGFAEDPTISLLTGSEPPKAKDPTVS
Chain of Hypoxia-inducible factor 1-alpha (Homo sapiens) (Q16665 whole entry, looked up): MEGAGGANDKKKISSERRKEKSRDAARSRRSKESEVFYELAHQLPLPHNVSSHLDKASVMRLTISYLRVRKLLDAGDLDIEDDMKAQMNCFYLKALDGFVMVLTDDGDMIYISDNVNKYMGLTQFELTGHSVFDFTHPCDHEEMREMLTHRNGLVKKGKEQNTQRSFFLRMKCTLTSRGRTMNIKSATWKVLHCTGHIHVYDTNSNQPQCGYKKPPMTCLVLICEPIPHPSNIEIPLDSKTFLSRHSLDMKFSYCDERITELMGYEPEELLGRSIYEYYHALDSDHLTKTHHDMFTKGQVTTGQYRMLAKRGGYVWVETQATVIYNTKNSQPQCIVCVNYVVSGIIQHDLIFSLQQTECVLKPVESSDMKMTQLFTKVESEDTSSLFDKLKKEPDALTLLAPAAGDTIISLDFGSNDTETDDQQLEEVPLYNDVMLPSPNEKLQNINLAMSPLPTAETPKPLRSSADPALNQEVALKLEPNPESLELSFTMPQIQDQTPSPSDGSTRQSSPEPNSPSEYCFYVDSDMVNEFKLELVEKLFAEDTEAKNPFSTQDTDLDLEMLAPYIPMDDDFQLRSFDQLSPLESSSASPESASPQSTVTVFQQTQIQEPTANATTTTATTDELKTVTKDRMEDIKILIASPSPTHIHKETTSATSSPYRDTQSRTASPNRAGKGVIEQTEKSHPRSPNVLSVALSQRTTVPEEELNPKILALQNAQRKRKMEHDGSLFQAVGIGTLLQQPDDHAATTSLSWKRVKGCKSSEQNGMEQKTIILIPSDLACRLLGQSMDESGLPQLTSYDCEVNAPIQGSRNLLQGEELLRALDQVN
Chain of Paired box protein Pax-6 (Homo sapiens) (P26367 whole entry, looked up): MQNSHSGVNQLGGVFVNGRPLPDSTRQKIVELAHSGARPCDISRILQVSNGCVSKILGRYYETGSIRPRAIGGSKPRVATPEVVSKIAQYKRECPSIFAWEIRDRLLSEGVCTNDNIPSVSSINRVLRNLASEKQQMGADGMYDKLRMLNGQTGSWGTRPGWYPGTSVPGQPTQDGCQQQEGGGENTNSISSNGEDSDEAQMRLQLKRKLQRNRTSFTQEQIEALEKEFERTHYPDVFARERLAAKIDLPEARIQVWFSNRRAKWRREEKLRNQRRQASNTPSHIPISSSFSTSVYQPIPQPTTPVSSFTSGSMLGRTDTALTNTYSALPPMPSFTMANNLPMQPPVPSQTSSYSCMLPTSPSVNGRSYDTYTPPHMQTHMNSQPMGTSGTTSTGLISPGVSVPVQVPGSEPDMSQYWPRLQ
Chain of Signal transducer and activator of transcription 3 (Homo sapiens) (P40763 whole entry, looked up): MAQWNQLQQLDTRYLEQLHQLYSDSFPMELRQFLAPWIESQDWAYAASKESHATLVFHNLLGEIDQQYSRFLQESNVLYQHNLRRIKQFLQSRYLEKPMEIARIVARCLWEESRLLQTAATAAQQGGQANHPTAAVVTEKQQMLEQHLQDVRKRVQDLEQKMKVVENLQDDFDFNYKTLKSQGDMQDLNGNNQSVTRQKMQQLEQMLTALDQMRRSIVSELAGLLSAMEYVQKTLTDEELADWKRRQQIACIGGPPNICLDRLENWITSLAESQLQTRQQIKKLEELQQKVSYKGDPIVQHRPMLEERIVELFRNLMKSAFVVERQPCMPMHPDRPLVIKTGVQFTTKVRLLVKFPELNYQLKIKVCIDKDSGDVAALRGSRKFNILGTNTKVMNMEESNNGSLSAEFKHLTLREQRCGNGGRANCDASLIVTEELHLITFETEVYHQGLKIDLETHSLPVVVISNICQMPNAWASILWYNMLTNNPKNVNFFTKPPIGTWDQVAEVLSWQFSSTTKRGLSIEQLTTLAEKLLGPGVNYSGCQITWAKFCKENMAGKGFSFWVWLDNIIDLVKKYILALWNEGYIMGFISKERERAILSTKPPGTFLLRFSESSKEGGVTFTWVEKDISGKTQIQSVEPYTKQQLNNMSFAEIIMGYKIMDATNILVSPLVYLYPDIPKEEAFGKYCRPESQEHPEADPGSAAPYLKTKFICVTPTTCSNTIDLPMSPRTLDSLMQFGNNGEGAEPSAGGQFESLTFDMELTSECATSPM
Chain of Bile acid receptor (Homo sapiens) (Q96RI1 whole entry, looked up, the tested form may be a part): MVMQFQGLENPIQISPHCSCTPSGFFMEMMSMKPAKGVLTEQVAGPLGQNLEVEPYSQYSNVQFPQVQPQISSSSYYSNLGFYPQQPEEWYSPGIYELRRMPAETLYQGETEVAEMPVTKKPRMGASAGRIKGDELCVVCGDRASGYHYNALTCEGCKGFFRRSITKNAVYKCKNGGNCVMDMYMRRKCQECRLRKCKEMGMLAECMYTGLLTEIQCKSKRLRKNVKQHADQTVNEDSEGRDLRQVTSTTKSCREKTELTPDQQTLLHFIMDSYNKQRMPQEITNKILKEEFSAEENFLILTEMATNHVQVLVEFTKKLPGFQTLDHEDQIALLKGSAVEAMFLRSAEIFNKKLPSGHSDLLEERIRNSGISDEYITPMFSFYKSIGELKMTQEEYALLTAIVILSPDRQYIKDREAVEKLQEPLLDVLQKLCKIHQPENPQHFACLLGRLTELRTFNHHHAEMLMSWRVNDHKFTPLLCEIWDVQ

Take `CCCCCCCCCCCCCCCCCC(=O)O`: the outcome in test [1], in test [2], in test [3], in test [4], in test [5] and in test [6] was inactive. Further, the call in [7], in test [8], in test [9], in test [10], in [11] and in [12] was inactive. Further, in test [13], the outcome was inactive.
Take `CCCCc1ccc2c(n1)[C@@H](c1ccc(OC)cc1C[C@H](C)C(=O)O)[C@H](C(=O)O)[C@H]2c1ccc2c(c1)OCO2`: the result in test [14], in test [15], in test [2], in test [16], in test [3] and in test [4] was inactive. For the same compound, the compound was called inactive in test [5], in [6], in test [7], in [17], in [8] and in test [9]. Besides, the compound was called inactive in test [18], in test [10], in test [11], in test [12] and in test [13].
The term AC50 denotes the concentration at which the activity in the assay is half-maximal. Take `Cc1ccc(C)c(C)c1`: the outcome in test [1], in test [15], in test [2], in test [3], in test [4] and in [5] was inactive. For the same compound, the result in test [6], in [7], in [17], in [8], in test [19] and in [10] was inactive. The result in [11], in test [12] and in [13] was inactive. For the same compound, in test [9], the AC50 is 27.5 µM (active).
Consider `NS(=O)(=O)c1cc2c(cc1Cl)NCNS2(=O)=O`, for which, in [14], the half-maximal activity concentration (AC50) is 3.7 µM (active). Further, the compound was classed as inactive in test [15], in test [2], in test [16], in test [3], in test [5] and in test [6]. The result in test [7], in test [8], in test [9], in test [20], in [18] and in [10] was inactive. Further, the compound was classed as inactive in test [11], in test [12] and in test [13].
